# Measured values from PubChem BioAssay AID651629 (Sanford-Burnham Center for Chemical Genomics, 2012).
# The list shows a part of the results. Activity calls are given as the source filed them.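 The calls were made as follows: active = mean inhibition across replicates of 40% or more; inactive = mean inhibition below 40%.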
# Experiment: triacylglycerol accumulation inhibitors, retest, confirmation, cell-based, single concentration, Nile Red fluorescence, H9c2 (AID 651629);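 also: plate controls were DMSO only wells for no effect and Triacsin C treated wells for full effect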
# Conditions: H9c2 lipid accumulation, at 12.5 µM, hits give high values, cells loaded with 200 µM oleic acid
row,Structure (SMILES),inhibition
1,Cc1onc(NC(=O)c2ccc([N+](=O)[O-])o2)c1Br,46% (active)
2,COc1ccc(CC(=O)Nc2ccc(-c3nnc(-c4ccc(C)cc4)o3)cc2)cc1,57.6% (active)
3,O=C(Nc1nc(-c2ccncc2)cs1)C1COc2ccccc2O1 (stereo not given),31.4% (inactive)
4,CC1(c2ccccc2)CC(C)(C)N(C(=O)c2cc([N+](=O)[O-])cc([N+](=O)[O-])c2)c2ccccc21 (stereo not given),62.2% (active)
5,COc1cc(/C=C2\Oc3ccc(C#Cc4ccc(O)cc4)cc3C2=O)cc(OC)c1,103% (active)
6,O=C(Nc1ccccc1)Oc1cccc2cccnc12,-3.58% (inactive)
7,CCCOC(=O)c1[nH]c2c(c1C)C(=O)CC(c1cccs1)C2 (stereo not given),35.2% (inactive)
8,C=CCNC(=S)N/N=C/c1ccc(C)s1,24.3% (inactive)
9,O=C(CSc1nc2ccc(Nc3nc(N4CCOCC4)nc(N4CCOCC4)n3)cc2s1)NCc1ccco1,65.5% (active)
10,CCCC(=O)Nc1nc2ccc(NC(=O)c3c(F)c(F)c(OC)c(F)c3F)cc2s1,69% (active)
11,COc1ccc(Nc2cc(=O)oc3ccccc23)cc1,50.6% (active)
12,C=CCC[C@@H](Cc1ccc(F)cc1)C(=O)OC[C@H](Cc1c[nH]c2ccccc12)NC(=O)[C@@H](CC=C)CC(=O)N(CCO)Cc1ccccc1,80% (active)
13,COc1ccc(-c2cc(NC=O)c3ncc(-c4cc(OC)c(OC)c(OC)c4)n3c2)c(OC)c1,79.3% (active)
14,CCOC(=O)N1CCN(C(=O)c2ccccc2N(Cc2ccccc2)S(=O)(=O)c2ccc(OC)cc2)CC1,64.1% (active)
15,O=C(Nc1ccc(-c2csc(Nc3cccc(C(F)(F)F)c3)n2)cc1)c1cccc(C(F)(F)F)c1,66% (active)
16,CN(C)C(=S)N=c1ssc(=S)n1Cc1ccco1,62.1% (active)
17,O=C1c2ccccc2C(=O)c2c1cccc2N1CCN(C/C=C/c2ccccc2)CC1,64% (active)
18,COc1ccccc1C1C2=C(COC2=O)Nc2cc3c(cc21)OCO3 (stereo not given),61.4% (active)
19,CCCCN1C(=O)/C(=C/C=C2/C=Cc3ccccc3N2CC)SC1=S,127% (active)
20,CC1(C(=O)NCc2ccco2)Cc2c(-c3ccc4c(c3)OCO4)ccnc2O1 (stereo not given),61.9% (active)
21,Oc1cccc2cc(-c3ccncc3)cnc12,71.1% (active)
22,COC(C[C@H](O)CC(=O)COCc1ccccc1)OC,-3.23% (inactive)
23,C=CCn1c(SCc2c(C)noc2C)nc2sc3c(c2c1=O)CCC(C)C3 (stereo not given),49.4% (active)
24,CN(C)C(=O)c1cccc(-c2cnc3c(NC=O)cc(-c4ccc(C(=O)N5CCOCC5)cc4)cn23)c1,58% (active)
25,Cc1cc(N/N=C\c2ccc(Br)cc2)nc(-n2nc(C)cc2C)n1,58.6% (active)
